PINK1 expr mod – modulators of PINK1 expression; Potency, µM (titrated, usually from 76.6 µM), for inactives: at the top dose activation (PINK1 increase), hits mostly activators; AID 624263; PINK1 immunofluorescence, high-content cytometry, 24 h; 0.2% of 410,000 active; active = well fitted activation curve with a large enough effect; inconclusive = small, poorly fitted or top-dose-only effect; cell line not stated here; note: % of control where 0% means no effect; nearly all actives have a fitted effect of over 65% in size
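Stable cell line treated 24 h with compounds at 5 concentrations (CCCP controls), then fixed and immunostained for PINK1 plus nuclear and cell stains; PINK1 immunofluorescence quantified by laser-scanning microplate cytometry.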
Epigenetic derep – derepresses silenced GFP reporter in murine cells. Potency, µM (highest dose often 53.9 µM), inactives show at the highest dose GFP activation, usual class: activators. murine LDR cells, GFP reporter derepression, 30 h. AID 1865. 0.2% of 280,000 active; note: % of control where 0% means no effect; nearly all actives have a fitted effect of over 60% in size
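GFP-positive cell count by laser-scanning cytometry (objects 20–120 um) after 30 h, 37 C compound exposure of murine LDR cells; reporter is CMV-GFP integrated at a silenced locus, inducible by HDAC or DNMT inhibitors.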
Nrf2 ARE act – Nrf2 pathway activation; Potency, µM (titrated, usually from 46.1 µM), for inactives: at the top dose activation, usual class: activators; 0.31% of 410,000 active; AREc32 ARE-luciferase reporter (MCF7-derived line), luminescence, 24 h; note: % of control where 0% means no effect; nearly all actives have a fitted effect of over 65% in size
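AREc32 cells carrying an ARE-driven firefly luciferase, 1000 cells/well in OPTI-MEM with 5% FBS, dosed after overnight attachment and incubated 24 hr at 37 deg C. Steady-Glo luminescence read after 30 min at RT.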
A549 tox – kills or reduces viability of A549 cells in Nrf2 counter-screen | A549 ARE-Fluc cells, CellTiter-Fluor viability, 18-24 h | Potency, µM (series often up to 46 µM), for inactives: at the top dose activity change, negative = cytotoxicity, hits mostly inhibitors | 0.16% of 390,000 active | AID 504648; note: % is set by controls: 0 for no effect and ±100 for the full control effect
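A549 ARE_Fluc cells in 5% FBS OPTI-MEM were exposed to compounds in concentration-response for 18-24 h at 37 deg C. Viability was read by CellTiter-Fluor fluorescence (Ex 405/Em 525) after 30 min, before the luciferase read.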
Nrf2 inh – blocks Nrf2 signaling. A549 ARE-Fluc reporter, luciferase luminescence, 18-24 h. Potency, µM (highest dose often 46 µM), without a hit: top-dose activity change, negative = inhibition, actives largely listed as inhibitors. 2.1% of 360,000 active; note: % is set by controls: 0 for no effect and ±100 for the full control effect; nearly all actives have a fitted effect of over 60% in size
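Nrf2 function is reported as luminescence of an ARE-controlled luciferase in A549 cells. Compounds were tested at several concentrations, and a CellTiter-Fluor read on the same wells flagged cytotoxicity.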
An asterisk follows results filed as active; ? = inconclusive; . = no result shown; [ ] = dose if it differs, or a comment. Most compounds without a hit are left out; they make up all but 2.4% or so of the library. Unless noted, calls come from the whole dose curve; as a rule, active = well fitted curve in the direction sought with a large enough effect; inconclusive = small, poorly fitted or top-dose-only effect, or another doubt; inactive = no such curve, though single readings can be large; an effect the other way counts as inactive or inconclusive. Potency is the fitted concentration of half-maximal effect.

SMILES | PINK1 expr mod | Epigenetic derep | Nrf2 ARE act | A549 tox | Nrf2 inh
CCOC(=O)CSC1=C(C#N)C(c2ccc(C)s2)CC(=O)N1 (configuration not stated) | 16.7%[38.3 µM] | 1.7% | 0.2% | ? | 20.6µM*
CC(C)(C)NC(=O)C(c1ccncc1)N(Cc1cccs1)C(=O)Cn1nnc(-c2ccc(F)cc2)n1 (configuration not stated) | -1.8% | -1.0% | 0.6% | -15.1% | 9.2µM*
COc1ccc(C2Nc3ccccc3C(=O)N2Cc2ccccc2)cc1OCc1ccc(NC(C)=O)cc1 (configuration not stated) | . | . | . | 6.2% | 0.3%
CC1Cc2ccccc2N1C(=O)c1ccc(N2CCCCC2)c([N+](=O)[O-])c1 (configuration not stated) | 3.3% | -1.0% | 0.4% | -12.5% | 23.1µM*
CC(c1ccccc1)n1c(SCC(=O)N2CC(=O)Nc3ccccc32)nc2ccccc2c1=O (configuration not stated) | 0.7% | 0.0% | 0.3%[9.22 µM] | -17.4% | 16.4µM*
Cc1cccc(NC(=S)NCc2ccco2)n1 | 0.8% | -0.3% | 12.6µM* | -3.3% | -11.5%
Cc1ccc(OCC(=O)N/N=C/C=C/c2ccco2)c(Br)c1 | 1.1% | . | 26.4% | 0.4% | -4.9%
COc1ccc(NC(=O)Nc2nnc(SCC(=O)Nc3cccc(C)c3C)s2)cc1 | 0.2% | 11.3% | 4.7% | -13.5% | .
COc1ccc(CN2CCOc3c(cc(-c4cccc(OC)n4)cc3OC)C2)c(O)c1 | 1.7% | . | . | . | .
C#Cc1ccc([C@H]2C=C(C(=O)N3CCN(Cc4ccccc4)CC3)O[C@@H](OCc3ccc(CO)cc3)C2)cc1 | -1.0% | 0.4% | 6.7% | -13.7% | ?
COc1ccc(C2=Nn3c(nnc3-c3ccccc3C)SC2)cc1 | . | . | . | -13.4% | 13.4%
CCN(CCN(C)Cl)/[N+]([O-])=N/Oc1ccc([N+](=O)[O-])cc1[N+](=O)[O-] | -1.3% | . | . | . | .
COc1ccccc1CNc1ncncc1-c1ccccc1OC | 0.2% | . | . | . | .
Cc1c(-c2nc(-c3ccncc3)no2)cccc1[N+](=O)[O-] | 0.1% | 0.1% | 11.2µM* | 12.8% | 11.9%
CCCNc1nc2c(c(=O)n(C)c(=O)n2C)n1Cc1ccc(F)cc1 | 1.4% | 1.3% | 0.5% | -15.6% | 14.6µM*
N#Cc1nc(Nc2cc(F)cc(F)c2)c2ncn(C3CCCC3)c2n1 | . | . | . | -5.1% | ?
COc1cc(N2CCCC2)c(OC)cc1/C=C(/C#N)c1cccc(F)c1 | 16.9% | 3.16µM* | 0.2% | -0.3% | 1.5%
CCN(C(=O)CSc1nc(-c2ccccc2)no1)c1cccc(C)c1 | 12.6µM* | -0.9% | -1.6% | -1.8% | 7.7%[9.27 µM]
COc1ccc(S(=O)(=O)NCCc2sc3nc(-c4ccc(C)cc4)nn3c2C)cc1C | -0.8% | 5.5% | -2.7% | ? | .
OCCCCC#Cc1c(-c2ccsc2)sc2ccccc12 | 4.7% | . | ? | -3.0% | 0.2%
CCC1(C2CCN(C(=O)c3ccc(C)cc3C)CC2)NC(=O)N(CCc2scnc2C)C1=O (configuration not stated) | -0.5% | . | . | . | .
c1ccc(-c2noc(-c3cccc4ccccc34)n2)cc1 | 8.8% | 4.8% | 1.58µM* | 11.1% | ?
CC(=O)Oc1ccc(N2C(=O)CCC2=O)cc1 | 0.0% | 0.0% | -1.1% | 7.2% | 14.3%
O=C(NCCOc1ccc(Cl)cc1)c1cccc(S(=O)(=O)N2CCCC2)c1 | 0.7% | . | -0.5% | -0.2% | 23.1µM*
COc1ccc(CNC(=O)c2cnn(-c3nccc(-c4ccco4)n3)c2C)cc1OC | 0.9% | . | . | . | .
SMILES | PINK1 expr mod | Epigenetic derep | Nrf2 ARE act | A549 tox | Nrf2 inh
COc1ccc(/C(O)=C/c2nc3ccc(C(=O)NCCc4cccc(C)c4)cc3[nH]c2=O)cc1OC | 19.8% | 17.8µM* | -0.2% | -0.1% | 13.2%
Cc1cccc(-n2ncc3c2CCCC3NC(=O)CCc2ccncc2)c1C (configuration not stated) | 1.4% | . | -0.6% | -6.6% | 5.8µM*
COc1cc(F)c(S(=O)(=O)N2CCN(S(=O)(=O)c3cccc(NC(C)=O)c3)CC2)c(F)c1 | . | . | . | 11.8% | -13.7%
Cn1nccc1C(=O)NCC1CCC2(CCN(Cc3ccc(-c4ccc(Cl)cc4)o3)CC2)O1 (configuration not stated) | -1.0% | . | . | . | .
CC(C)CC(=O)NC(=S)Nc1nc(-c2cccc3ccccc23)cs1 | 0.1% | -0.9% | 4.0% | ? | 25.9µM*
O=C1CCC2=C1C1(CCCC1)N=C(Nc1nc3ccccc3o1)N2 | . | . | . | -4.1% | ?
CCc1ccc(NC(=O)CC2C(=O)N(c3ccc(Cl)cc3)C(=O)N2Cc2cccs2)cc1 (configuration not stated) | 3.7% | 2.7% | 5.4% | -4.6% | -11.6%
COc1ccc(CS(=O)(=O)/C(Cl)=C(/Cl)C(=O)Nc2ccc(OC)nc2)cc1 | -3.0% | ? | ? | 20.6µM* | 16.4µM*
CCCC(=O)Nc1ccc(Sc2ccc([N+](=O)[O-])cc2)cc1 | 0.1% | 1.5% | 2.7% | -6.3% | ?
CC(c1ccc(Cl)cc1)n1c(-c2ccc3ccccc3n2)n[nH]c1=S (configuration not stated) | 10.2%[38.3 µM] | -1.2% | 0.1% | ? | 18.4µM*
COc1cc(/C=C/c2ccnc3ccccc23)ccc1N(C)C | 1.9% | . | . | . | .
O=c1oc2c(-c3ccc([N+](=O)[O-])cc3)cc(O)cc2s1 | -2.1% | 0.0% | 22.4µM* | 6.6% | 3.7%
CCCCCCCCC[n+]1cccc2c3ccccc3ccc21 | ? | -0.3% | 6.2% | ? | 9.2µM*
CS(=O)(=O)N(CC(O)CON=C1c2ccccc2-c2ccccc21)c1ccc(F)cc1 (configuration not stated) | -7.2%[38.3 µM] | -0.7% | 0.1% | -26.3% | 8.2µM*
O=[N+]([O-])c1cc(-c2nc(-c3ccncc3)no2)cc([N+](=O)[O-])c1 | 1.7% | 0.0% | 2.6% | -1.8% | ?
CC(C)[C@H](NC(=O)OC(C)(C)C)c1nnc(S(=O)(=O)Cc2c(F)cccc2Cl)o1 | 6.31µM* | ? | ? | -1.6%[1.84 µM] | -21.4%
CC(C)CN(C(=O)COC(=O)C12CC3CC(CC(O)(C3)C1)C2)c1c(N)n(Cc2ccccc2)c(=O)[nH]c1=O | 1.6% | . | 2.6% | . | .
CCN(CC)c1ccc(/C=C/C(=O)C2C(=O)C=C(C)OC2=O)cc1 (configuration not stated) | ? | 11.2µM* | 5.7% | 1.0% | ?
S=C(NCCCN(Cc1ccc(Cl)c(Cl)c1)c1ccc(Br)cn1)NCCc1cnc[nH]1 | . | . | . | -2.9% | -12.1%
Cc1nn(-c2ccccc2)c(C)c1/C=N/NC(=O)c1cc(-c2ccc(Br)s2)[nH]n1 | -3.3% | -1.1% | 3.9% | -12.1% | ?
COc1ccc(CN2CCCC(n3cc(C(=O)NC4CCCC4)nn3)C2)c2ccccc12 (configuration not stated) | 1.4% | . | . | . | .
O=C(Nc1ccc(Oc2ccccc2)cc1)C1CCN(S(=O)(=O)c2ccccc2)CC1 | -0.2% | -0.8% | -0.9% | -14.0% | 20.6µM*
O=C(CSc1cn(CC(=O)N2CCCCCC2)c2ccccc12)Nc1ccccc1F | -0.9% | 2.7% | 0.9% | -10.6% | 20.6µM*
CC#CCN1c2ccccc2[C@]23C[C@@H](C(=O)OC)N(C(=O)c4cc(C)oc4C)C2=NC(C(=O)OC)=C(C(=O)OC)[C@H]13 | 0.2% | -1.1% | -0.2% | -15.2% | 16.4µM*

From PubChem
